This is an account of results in PubChem BioAssay.

SMILES strings stand for the structures. A number with no mark means an inactive call. Calls of active or inactive are those of the source.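 The calls were made as follows: active = compounds that lower survival of DLD-1 colon cancer cells in the luminescence readout, no cutoff given; inactive = the rest.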

The assay is described as follows: decreased DLD-1 cellular survival, CellTiter-Glo luminescent readout, NPC compound collection, primary HTS (AID 1117346). The conditions noted are these: DLD-1 viability, CellTiter-Glo luminescence; at 20 µM (top of the series). In general terms: In ATP-based viability assays light output follows the ATP content of the culture.
With `C[C@H](N)[C@H](O)c1cccc(O)c1`, the viability decrease (inhibition) was 1.5%.
With `CN(Cc1cc(Br)cc(Br)c1N)C1CCCCC1` the figure was 97.2% (active); with `CC(=O)Nc1ccccc1`, 3.55%; with `CC(=O)Nc1ccc(S(=O)(=O)Nc2ccc([N+](=O)[O-])cc2)cc1`, -3.8%.
With `CCCOc1ccc2nc(NC(=O)OC)[nH]c2c1` the figure was 38.1%; with `CN(C)CCOC(=O)C(c1ccccc1)C1(O)CCCC1` (stereo not drawn), 31.8%; with `Cc1cc(O)cc(C)c1Cl`, 9.3%.
As for `CCCCCCc1ccc(O)cc1O`, the viability decrease (inhibition) was 56.2% (active).
For `Nc1ncnc2nc[nH]c12` the value was -23.8%; for `CC(N)C(=O)OC(C)(C)Cc1ccc(Cl)cc1` (stereo not drawn), 20.6%; for `COc1c2occc2c(OC)c2c(=O)cc(C)oc12`, -0.4%.
For `CC1=C(C(=O)O)N2C(=O)[C@@H](NC(=O)[C@H](N)c3ccc(O)cc3)[C@H]2SC1` the value was 7.3%.
With `COc1ccc(NS(=O)(=O)c2ccc(N)cc2)nn1` the figure was -8.6%.
`NC[C@H]1O[C@H](O[C@H]2[C@H](O)[C@@H](O[C@H]3O[C@H](CO)[C@@H](O)[C@H](N)[C@H]3O)[C@H](N)C[C@@H]2N)[C@H](N)[C@@H](O)[C@@H]1O`: the viability decrease (inhibition) was -1.7%.
For `CCCCc1nc(Cl)c(CO)n1Cc1ccc(-c2ccccc2-c2nn[nH]n2)cc1` the value was -22.4%; for `CC(=O)Oc1cccc(O)c1`, -7.4%.
As for `COc1ccc(C(=O)c2ccccc2)c(O)c1`, the viability decrease (inhibition) was -0.05%.
For `O=C(N[C@H](CO)[C@H](O)c1ccc([N+](=O)[O-])cc1)C(Cl)Cl` the value was -7%; for `CCN(CC)CCOC(=O)C(c1ccccc1)C1CCCCC1` (stereo not drawn), 48.4%.
With `Nc1c2ccccc2nc2ccccc12` the figure was 49% (active); with `Oc1c(Br)cc(Br)c2cccnc12`, 99.7% (active); with `C[N+]12CCC(CC1)C(OC(=O)C(O)(c1ccccc1)c1ccccc1)C2` (stereo not drawn), -13.7%.
For `CC(=O)Nc1c(I)cc(I)c(C(=O)O)c1I` the value was 0.1%.
In the case of `Cc1c(NC(C)C)c(=O)n(-c2ccccc2)n1C`, the viability decrease (inhibition) is -1.3%.
With `COc1ccc2cc3[n+](cc2c1OC)CCc1cc2c(cc1-3)OCO2` the figure was 62.7% (active); with `NC(N)=N/N=C/c1c(Cl)cccc1Cl`, 45.4%.
With `CCN(CC)C(=O)c1cccc(C)c1` the figure was 12.4%.
For `CC(=O)OCC(COC(C)=O)OC(C)=O` the value was -3.8%; for `CC1(C)OC(=O)NC1=O`, -3.2%; for `COc1cnc(NS(=O)(=O)c2ccc(N)cc2)nc1`, -14.6%.
On to `CCCCC(CC)CN1CN(CC(CC)CCCC)CC(C)(N)C1` (stereo not drawn), for which the viability decrease (inhibition) is 105% (active).
For `Cc1[nH]c(C)c(Cl)c(=O)c1Cl` the value was 11.2%; for `Cc1nnc(NS(=O)(=O)c2ccc(N)cc2)s1`, 3.2%.
`Nc1ccc(C(=O)O)cc1`: the viability decrease (inhibition) is -4.7%.
As to `Nc1nccs1`, the viability decrease (inhibition) is 10% (active).
For `COc1ccc(-c2cc(C(F)F)nn2-c2ccc(S(N)(=O)=O)cc2)cc1F`, the viability decrease (inhibition) was 1.8%.
For `NC(=O)c1ccc([N+](=O)[O-])cc1Cl` the value was 3.8%; for `CCC(=O)O[C@H]1[C@H](O[C@@H]2[C@@H](C)[C@H](O[C@H]3C[C@@](C)(OC)[C@@H](O)[C@H](C)O3)[C@@H](C)C(=O)O[C@H](CC)[C@@](C)(O)[C@H](O)[C@@H](C)C(=O)[C@H](C)C[C@@]2(C)O)O[C@H](C)C[C@@H]1N(C)C`, -12.4%.
